Experimental data taken from the supplement of paper PMC6555819.

Columns and labels:
Test in all cases: PBM binding z-score (relative to random genomic background probes); higher = stronger binding; sequences stand for … in GC…GCGATTGACAGCGTAGAATGAAGG
[1] = test system: FXR:RXRa (NR concentration 270 nM, RXRa partner concentration 90 nM)
Procedure, shortened: (§1)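 For binding z-scores, the reference was random background probes on custom Agilent 4×180K protein-binding microarrays. These arrays were incubated 1 h with ligand-free nuclear receptor dimers in PBS pH 7.4, 2% milk, 0.02% Triton X-100, 1 mM DTT, 0.2 mg/mL BSA and 0.4 mg/ml salmon testes DNA. Fluorescence was scanned after antibody detection of each partner (one per run) and regression-normalized.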

[2] = test system: LXRa:RXRa (NR concentration 270 nM, RXRa partner concentration 90 nM)
Procedure, shortened: as §1

[3] = test system: LXRa homodimer (NR concentration 270 nM)
Procedure, shortened: as §1

[4] = test system: LXRb:RXRa (NR concentration 270 nM, RXRa partner concentration 90 nM)
Procedure, shortened: as §1

[5] = test system: LXRb homodimer (NR concentration 270 nM)
Procedure, shortened: as §1

[6] = test system: PPARa:RXRa (NR concentration 270 nM, RXRa partner concentration 90 nM)
Procedure, shortened: as §1

[7] = test system: PPARg:RXRa (NR concentration 180 nM, RXRa partner concentration 90 nM)
Procedure, shortened: as §1

[8] = test system: PPARg:RXRa 270nM:90nM, anti-RXR (NR concentration 270 nM, RXRa partner concentration 90 nM)
Procedure, shortened: as §1

[9] = test system: PPARg:RXRa 30nM:10nM, anti-RXR (NR concentration 30 nM, RXRa partner concentration 10 nM)
Procedure, shortened: as §1

[10] = test system: PPARg:RXRa 90nM:30nM, anti-RXR (NR concentration 90 nM, RXRa partner concentration 30 nM)
Procedure, shortened: as §1

Row | Sequence | PBM binding z-score [1] | PBM binding z-score [2] | PBM binding z-score [3] | PBM binding z-score [4] | PBM binding z-score [5] | PBM binding z-score [6] | PBM binding z-score [7] | PBM binding z-score [8] | PBM binding z-score [9] | PBM binding z-score [10]
1 | AGAACGAGGGCACGCTAAGTTGATAGCAGAGTAG | 0.75 | 0.717 | -0.396 | 0.353 | -0.515 | 2.07 | 2.2 | 1.87 | 0.473 | 1.22
2 | CCAAGTTGGTCAGGAGGTCACACACCGGATATGA | 3.68 | 3.62 | 1.69 | 3.38 | 0.316 | 4.43 | 3.8 | 4.03 | 1.85 | 2.97
3 | TCTGCTAGGTCAACGATGGGCAGCTAATCTGCTA | 3.19 | 2.29 | -0.252 | 1.2 | -0.397 | 2.94 | 2.47 | 3.01 | 1.85 | 2.49
4 | ACAGACAGGTGAGTGAAGGTGACTCAGCTGGACG | 0.162 | -0.00172 | -0.654 | -0.308 | -0.35 | 0.592 | 0.8 | 0.28 | -0.492 | -0.01
5 | GCTTACGGGTAAAAGGTTATAGCATGAATAGAAT | 1.77 | 2.73 | 0.384 | 2.57 | 0.0166 | 4.81 | 7.24 | 7.67 | 6.08 | 8.3
6 | CCTACTGGGCCCTTCAGAGGTCATTGATCATATG | 2.3 | 3.83 | 5.02 | 3.34 | 0.134 | 3.32 | 0.503 | 1.95 | 0.162 | 0.866
7 | GGAACGAGAGCAAAGTTGATAGCATCTGTCGACG | -0.381 | -0.564 | -0.809 | -0.767 | -1.1 | 2.02 | 3.1 | 4.59 | 3.13 | 5.43
8 | CCGACTGGGGCATAAGGTTAGCATAAGCCAGCCC | -0.404 | -0.371 | -0.738 | -0.254 | -1.19 | 1.04 | 1.7 | 2.32 | 0.353 | 1.83
9 | CAAACTAGGTAAAAGGTCAAAGTCGAGCCAACCA | 6.21 | 6.09 | 4.59 | 5.87 | 2.23 | 6.92 | 12.1 | 10.2 | 11 | 11.4
10 | CCTACTTGGCCAAGGTCATTGATCAGTCAAAGCA | 3.65 | 4.26 | 1.93 | 3.87 | 1.21 | 4 | 1.27 | 2.15 | 0.389 | 1.41
11 | ATCTCGAGGTAAAGATAGTTCAGTGAATGCAAAT | 0.198 | 5.34 | 0.132 | 1.62 | 0.118 | 0.727 | 0.145 | 0.25 | 0.14 | 0.23
12 | ATACCAAGGTGTTCGTGAGGTCGTTGATACTAAC | 1.76 | 2.11 | 1.19 | 1.3 | 0.178 | 1.24 | 0.117 | 0.343 | -0.0462 | 0.253
13 | GGAACGAGGGAATTCGAGTTGATAGCATGGCGAT | -0.4 | -0.535 | -0.72 | -0.978 | -1.16 | -0.557 | 0.44 | -0.504 | -0.356 | -0.529
14 | TAGCCTAGGTCAGATCGGTCCAGTATACGCTATA | 1.8 | 0.953 | -0.475 | 0.809 | -0.111 | 1.74 | 0.543 | 0.782 | -0.239 | 0.0897
15 | TAGCCTAGGTCATTCATGGGCCAGTATAGAAAGC | 4.38 | 3.5 | 0.512 | 2.34 | 0.48 | 3.38 | 2.02 | 2.1 | 0.373 | 1.1
16 | TTGCCTAGGTCAGATCGGGCCAGTATACGCTATA | 2.67 | 1.04 | -0.621 | 0.692 | -0.831 | 1.51 | 0.532 | 0.852 | -0.179 | 0.0126
17 | CGTCAAAGTTCAACTAAGGTAATGTAAAGCACGC | 7.02 | 6.36 | 3.99 | 4.15 | 2.17 | 5.15 | 5 | 5.65 | 2.56 | 4.42
18 | CAAACTAGGTCATAGAGGTCAAAGTCCGTGCGTA | 7.25 | 6.71 | 8.36 | 6.15 | 2.33 | 6.49 | 9.13 | 7.74 | 6.17 | 7.92
19 | CAAACTAGGTCAAGGTCAAAGTGGGTTTGTGCCA | 6.71 | 5.42 | 3.68 | 4.73 | 1.29 | 6.04 | 9.42 | 7.89 | 6.5 | 8.27
20 | TCGAGTAGGTTAGGGGCGTTCAGAATGGCGTCGA | 0.341 | 0.362 | -0.22 | 0.565 | -0.227 | 0.892 | 0.197 | 1.54 | 0.846 | 1.56
21 | CCAGACAGGTGAGAAGGTAACACAGCCTCGATTA | 0.191 | 0.2 | 0.0952 | 0.413 | -0.0709 | 1.1 | 0.941 | 0.656 | 0.112 | 0.637
22 | CCTACTGGGCCACGCAAGGTCATTGATTCAGTGA | 2.92 | 3.83 | 2.79 | 2.39 | -0.438 | 3.32 | 2.94 | 3.26 | 1.18 | 2.34
23 | AGCGAAAGGTCGTGAGGTGAGTATACAGAAAGGC | 5.99 | 3.84 | -0.142 | 3.17 | -0.2 | 5.26 | 4.55 | 4.97 | 1.84 | 3.25
24 | ATATGTAGGTTAGCTGGGCTCATTCAGACTAGGC | -0.0917 | -0.146 | -0.339 | -0.294 | -0.171 | 1.98 | 2.71 | 2.34 | 0.752 | 1.5
